Screening data (PubChem BioAssay)
DAX1 inh-1 – NR0B1 (DAX1) inhibition; P51843; HEK293 Gal4-DAX1 luciferase reporter, luminescence; inhibition, % at 6.75 µM; actives 0.99% (n = 340,000);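 active means inhibition above the mean over all tested compounds plus 3 SD, cut at about 4.2% in these data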;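 further: 0% = DAX1-transfected cells with DMSO and 100% = empty-vector control cells with DMSO; inhibition shows as a rise in luminescence from relieved DAX1 repression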
Target sequence (P51843 207-470 limits assumed): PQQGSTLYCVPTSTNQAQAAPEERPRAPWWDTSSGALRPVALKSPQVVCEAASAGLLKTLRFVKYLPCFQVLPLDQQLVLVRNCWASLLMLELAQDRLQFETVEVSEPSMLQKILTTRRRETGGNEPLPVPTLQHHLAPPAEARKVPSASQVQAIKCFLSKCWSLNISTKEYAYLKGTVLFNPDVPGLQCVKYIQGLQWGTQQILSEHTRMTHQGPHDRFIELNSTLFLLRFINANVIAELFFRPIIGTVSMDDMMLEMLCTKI
hcDAF12 agonist – H. contortus DAF-12 activation, primary screen. HEK293 hcDAF-12 lit1-tk-luc reporter, luminescence; 0% DMSO, 100% Δ7-dafachronic acid. activation, % at 6.8 µM. actives 1.4% (n = 370,000);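 active means activation above the mean of all tested compounds plus 3 SD, cut at about 5.5% in these data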;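 further: 100% = response to 3 µM Δ7-dafachronic acid high control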
DAX1 inh-2 – inhibitors of DAX1 repression of SF-1 activated StAR promoter | actives 1.1% (n = 370,000) | AID 652010 | HEK293T StAR-luciferase reporter, SF-1/DAX-1 repression relief | inhibition, % at 6.8 µM;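 active means inhibition above the mean over all tested compounds plus 3 SD, cut at about 3.6% in these data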;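 further: 0% = DAX-1 cells with DMSO and 100% = cells lacking DAX-1 with DMSO; higher inhibition means more luminescence from relief of DAX-1 repression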
ssDAF12 agonist – S. stercoralis DAF-12 activation, primary screen; HEK293 ssDAF-12/GRIP1 lit1-tk-luc reporter, luminescence; % of 3 µM dafachronic acid response; activation, % at 6.8 µM; actives 1% (n = 370,000); AID 652126;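 active means activation above the mean over all tested compounds plus 3 SD, cut at about 0.9% in these data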;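 further: 0% = DMSO-only wells and 100% = 3 µM delta7-dafachronic acid wells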
hgDAF-12 ag – hgDAF-12 agonism, primary luciferase screen; HEK293 GAL4-hgDAF12 UAS-luciferase reporter, agonist luminescence; normalized to butyrate control; activation, % at 6.8 µM; actives 1.8% (n = 370,000); AID 687014;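 active means activation above a cutoff set at the mean of all screened compounds plus 3 SD, cut at about 10% in these data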;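 further: 0% = DMSO wells and 100% = sodium butyrate wells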
AHR act – activators of human aryl hydrocarbon receptor; P35869; AHR-responsive luciferase reporter cells, luminescence; activation, % at 5 µM; actives 2.5% (n = 320,000); AID 2796; in the data active means activation above about 47%;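 further: 0% = vehicle wells and 100% = reference agonist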
Active calls of the source: *. The list is not random: actives were taken first. Their share in the collection is about 5.7%.

For COc1ccc(Nc2cc(C(=O)NCc3ccco3)c3ccccc3n2)cc1 the results were AHR act 13.
`CSc1nnc(CCCCCNC(=O)OC(C)(C)C)o1` gave DAX1 inh-1 -1, hcDAF12 agonist -1, DAX1 inh-2 0, ssDAF12 agonist 0, hgDAF-12 ag 2 and AHR act 0.
Screening CO/N=C(\N)c1nonc1N returned DAX1 inh-1 -1, hcDAF12 agonist 2, DAX1 inh-2 0, ssDAF12 agonist 0, hgDAF-12 ag -2 and AHR act 6.
`O=C(CSc1nnc2ccc(-c3cccnc3)nn12)Nc1ccccc1F` gave DAX1 inh-1 1, hcDAF12 agonist -2, DAX1 inh-2 -1, ssDAF12 agonist -2, hgDAF-12 ag 0 and AHR act 19.
COc1cccc(Nc2nc(-c3ccc(O)cc3)cs2)c1 was read as DAX1 inh-1 0, hcDAF12 agonist 1, DAX1 inh-2 0, ssDAF12 agonist -1, hgDAF-12 ag 6 and AHR act 54*.
CCOc1ccccc1NC(=O)N1CCC(c2nc3ccccc3[nH]2)CC1 was read as DAX1 inh-1 1, hcDAF12 agonist 0, DAX1 inh-2 -1, ssDAF12 agonist 0, hgDAF-12 ag 3 and AHR act 3.
Screening COc1ccccc1C(=O)Nc1cccc(N(C)S(C)(=O)=O)c1 returned DAX1 inh-1 2, hcDAF12 agonist -1, DAX1 inh-2 -1, ssDAF12 agonist -1, hgDAF-12 ag 2 and AHR act 51*.
`CCc1cc(=O)oc2cc(OCC(=O)N3CC[C@@]4(O)CCCC[C@H]4C3)ccc12` gave DAX1 inh-1 0, hcDAF12 agonist -1, DAX1 inh-2 -1, ssDAF12 agonist -1, hgDAF-12 ag -1 and AHR act 0.
COc1ccccc1NCC(=O)NN=C1CCS(=O)(=O)c2ccc(F)cc21 was read as DAX1 inh-1 0, hcDAF12 agonist -1, DAX1 inh-2 -1, ssDAF12 agonist -2, hgDAF-12 ag -2 and AHR act 49*.
`Cn1cc(C(=O)C(=O)N2CCCc3ccccc32)c2ccccc21` gave DAX1 inh-1 0, hcDAF12 agonist -2, DAX1 inh-2 -1, ssDAF12 agonist -3, hgDAF-12 ag 3 and AHR act 68*.
`N#Cc1cc2c(=O)n3ccccc3nc2n(CCCn2ccnc2)c1=N` gave DAX1 inh-1 1, hcDAF12 agonist -1, DAX1 inh-2 0, ssDAF12 agonist -2, hgDAF-12 ag 0 and AHR act 102*.
CCCCNC(=S)NNC(=O)CCn1cc(C)cn1 was read as DAX1 inh-1 0, hcDAF12 agonist 1, DAX1 inh-2 0, ssDAF12 agonist -1, hgDAF-12 ag -2 and AHR act -1.
Cc1ccc2[nH]c(-c3cccc(N)c3)cc2c1 was read as DAX1 inh-1 3, hcDAF12 agonist 1, DAX1 inh-2 1, ssDAF12 agonist 0, hgDAF-12 ag 6 and AHR act 16.
Cn1ncc(Br)c1C(=O)Nc1cccc(C(F)(F)F)c1 was read as DAX1 inh-1 1, hcDAF12 agonist 1, DAX1 inh-2 1, ssDAF12 agonist -1, hgDAF-12 ag 2 and AHR act 71*.
Screening O=C(Nc1cccnc1)c1c(F)cccc1F returned DAX1 inh-1 0, hcDAF12 agonist 1, DAX1 inh-2 0, ssDAF12 agonist -1, hgDAF-12 ag 0 and AHR act 2.
`Cc1cc(C2=CC(=O)C[C@H](c3ccc4c(c3)OCO4)C2)ccc1F` gave DAX1 inh-1 0, hcDAF12 agonist -2, DAX1 inh-2 1, ssDAF12 agonist -1, hgDAF-12 ag 0 and AHR act 79*.
Screening CCC(=O)N1C(C(=O)O)CSC1c1ccc(OC)cc1 (configuration not stated) returned DAX1 inh-1 3, hcDAF12 agonist -1, DAX1 inh-2 0, ssDAF12 agonist -1, hgDAF-12 ag -1 and AHR act 0.
